Compound activity from PubChem BioAssay.
Pf growth 96h = P. falciparum growth inhibition at 96 hours; P. falciparum luciferase reporter growth, 96 h; Potency, µM (titrated, usually from 28.7 µM), without a hit: at the top dose activity change, negative = inhibition, actives largely listed as inhibitors; hit rate 6.9% among 320,000; further: potency means the concentration at half of the fitted maximal effect; on the % scale 0 is the no-effect control and ±100 the full control effect
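P. falciparum expressing integrated firefly luciferase, in erythrocytes at 2% hematocrit, 0.05% parasitemia, incubated with compounds 96 h at 37 C, 5% CO2. Growth inhibition read as loss of luminescence; two-generation exposure targets delayed-death apicoplast inhibitors.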
Pf growth 48h = inhibits P. falciparum growth in the first generation, 48 h; Potency, µM (doses to about 28.7 µM), inactives show top-dose activity change, negative = inhibition, most hits filed as inhibitors; hit rate 5.9% among 310,000; P. falciparum luciferase growth in erythrocytes, 48 h; further: potency means the concentration at half of the fitted maximal effect; on the % scale 0 is the no-effect control and ±100 the full control effect
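Luciferase-expressing parasites in RBCs, 2% Hct / 0.1% parasitemia final; RPMI 1640 + 0.5% Albumax; 37 C, 5% CO2, one generation; luminescence read-out, lower signal = inhibition.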
Shiga inhibitor = Shiga toxin inhibition; Vero cells, Shiga toxin protein synthesis inhibition reporter; inhibition, % at 38.7 µM; hit rate 9.2% among 290,000; in the data active means inhibition mostly above about 28%, no sharp cut-off; inactive means mostly below about 43%; further: 0% is about no effect
Cycloheximide cs = counter-screen for Shiga toxin inhibitors: cycloheximide protein synthesis inhibition | hit rate 12% among 300,000 | cell reporter, cycloheximide protein synthesis inhibition counterscreen | max response, %; in the data active means max response mostly above about 13%, no sharp cut-off; inactive means mostly below about 14%; further: read at 38.3 µM for the half of the compounds with a filed dose; 0% is about no effect
Starred values were filed as active, the others as inactive; ? = inconclusive; . = not tested or not shown; [ ] = remark or other dose. Compounds with a hit are over-represented: about 21% of the library has one in this group of screens. Unless noted, the call rests on the fitted dose curve; in most records, active means well fitted inhibition curve with a large enough effect; inconclusive means small, poorly fitted or top-dose-only effect, or another doubt; inactive means no such curve, though single readings can be large or run the other way.

SMILES	Pf growth 96h	Pf growth 48h	Shiga inhibitor	Cycloheximide cs
CCn1cc(C(=O)NCc2cccnc2)c2cc(OC)c(OC)cc2c1=O	2.1µM*	23%	-8	-1
N#Cc1cncc(C#Cc2ccccc2)c1	?	20%	17	8.8*
CN(Cc1ccccc1)C(=O)c1cc2cc(F)ccc2[nH]1	?	?	75*	65*
Cc1ccccc1C(=O)c1cccn1CC(=O)NCCN1CCN(c2cccc(C)c2C)CC1	5.9µM*	?	30	-3
CC(C)C(NC(=O)c1ccc(F)cc1)C(=O)N1CCOCC1 (stereo not given)	-19%	1%	.	.
CCN1CCN(c2ccc(S(=O)(=O)N3CCOCC3)cc2NC(=O)/C=C/c2ccc([N+](=O)[O-])cc2)CC1	3.7µM*	2.6µM*	.	.
CC(=O)Nc1nc(-c2ccc3c(c2)CCO3)cs1	109%	82%	74*	29*
COc1ccc(C2=NOC(C(=O)N3CCOCC3)C2)cc1OC (stereo not given)	109%	109%	50*	18*
CCN(CC)S(=O)(=O)c1ccc2c(c1)nc(SCC(=O)NC1CC1)n2-c1ccccc1OC	?	5.9µM*	2	-2
CCOc1ccccc1OCCC(=O)OCC(=O)Nc1c(C)nn(-c2ccccc2)c1C	-2%	1%	.	.
COC1=CC(=O)OC(/C=C/c2ccccc2)C1 (stereo not given)	38%	46%	47*	23*
CC1CCN(S(=O)(=O)c2ccc(NC(=O)c3cccs3)cc2)CC1	5%	4.7µM*	-1	-5
c1ccc(OCCOc2ncnc3ccccc23)cc1	?	193%	93*	37*
CC1=C(C(N)=O)S(=O)(=O)c2ccccc21	40%	7%	-10	-4
CCc1ccc(C(O)(CNCc2ccccc2)c2ccccc2)cc1 (stereo not given)	?	?	1	6
Cc1cc(-c2csc(NC(=O)c3ccccc3C(F)(F)F)n2)c(C)n1Cc1ccccc1	?	-21%	-5	-4
COCCN1C(=O)C(=O)/C(=C(/O)c2ccc(S(=O)(=O)N3CCOCC3)cc2)C1c1cccc(OC)c1 (stereo not given)	3%	34%	-4	-3
Cc1cc(C)cc(NC(=O)C(=S)NCc2ccccc2)c1	2%	1%	1	11
Cc1ccc(OCCC(=O)OCC(=O)N2c3ccccc3CC2C)cc1 (stereo not given)	0%	?	12	-4
COc1cc(C2c3c(oc4ccccc4c3=O)C(=O)N2c2ccc(C)cn2)ccc1O (stereo not given)	15µM*	9%	13	8
CCCN(c1ccccc1F)S(=O)(=O)c1c[nH]c(C(=O)OC)c1	?	11%	-19	-3
O=C1C(Cl)=C(Nc2ccc3cn[nH]c3c2)C(=O)c2ccccc21	8.3µM*	12µM*	-12	-13
CCn1cc(C(=O)N2CCCC2)c(=O)c2cc(S(=O)(=O)N3CCOCC3)ccc21	19%	2%	-8	-3
CN1c2ccsc2C(O)=C(C(=S)Nc2ccc(F)c(Cl)c2)S1(=O)=O	?	.	51	15*
CN(C)S(=O)(=O)c1cccc(COC(=O)CNC(=O)c2ccc(Br)o2)c1	31%	48%	.	.
SMILES	Pf growth 96h	Pf growth 48h	Shiga inhibitor	Cycloheximide cs
Cc1cccc(-c2noc(-c3ccc(Cl)cc3[N+](=O)[O-])n2)c1	0%	72%	82*	42*
CCCCc1nnc(NC(=O)C2=COCCO2)s1	170%	147%	69*	40*
COc1cccc(C(=O)N2CCC(n3nccc3NC(=O)C(OC)c3ccccc3)CC2)c1 (stereo not given)	-18%	?	-6	-1
C(=N\N1CCN(c2ccccn2)CC1)/c1ccco1	?	89%	44*	22*
COC(C#CCCN(C)C)(c1ccccc1)c1ccccc1	?	1.7µM*	-7	-3
C/C(CC(=O)Nc1ccc(Cl)c(C(F)(F)F)c1)=N\NC(=O)c1cccc(O)c1	-1%	12µM*	68*	44*
CCCNC(=O)c1csc(Nc2cccc3ccccc23)n1	6.6µM*	9.3µM*	.	-2
CCOC(=O)c1cccc(N2C(N)=NC(N)=NC2(C)C)c1	8%	?	61	-4
CC1=NN(c2ccccc2C(=O)O)C(=O)C1N=Nc1ccccc1 (stereo not given)	0%	?	14	2
OCCN1CCN(c2nc(N3CCCCC3)nc(N3CCCCC3)n2)CC1	60%	10µM*	-7	-7
COc1ccc(S(=O)(=O)N2CCNCC2)cc1	?	29%	-7	-1
CC(C)(C)c1ccc(C2=NC(=O)C(CC(=O)O)S2)cc1 (stereo not given)	92%	2.6µM*	31	13*
O=C(OC(C(=O)NCc1ccco1)C(OC(=O)c1ccccc1)C(=O)NCc1ccco1)c1ccccc1 (stereo not given)	6%	10%	66*	17*
COc1ccc(C(=O)COc2ccc(C)cc2NC(C)=O)cc1	138%	108%	96*	49*
CCOC(=O)c1c(C)[nH]c(C(=O)N/N=C\c2ccccc2Cl)c1C	9.3µM*	?	21	20*
N#CCCn1ccc(NC(=O)c2ccc(Cl)cc2)n1	61%	23%	23	14
COc1ccccc1C(=O)NC(=O)COC(=O)c1ccc([N+](=O)[O-])cc1Cl	97%	5%	.	.
N=C1SCC(=O)N1c1nc(-c2ccccc2)cs1	368%	34%	41	21*
COc1cc(C(=O)N/C(=C\c2cn(C)c3ccccc23)C(=O)NCCCO)cc(OC)c1OC	?	19%	-7	-5
N#Cc1cccc(NS(=O)(=O)c2ccccc2Cl)c1	?	-7%	.	.
O=C(/C=C/c1ccccc1)NC(NC(=S)Nc1ccc(Cl)cc1)C(Cl)(Cl)Cl (stereo not given)	1%	6.6µM*	-4	6
CCN(CC)c1ccc(C=Nc2ccc(N(C)C)cc2)c(O)c1	?	?	91*	54*
CC(=O)Nc1ccc(N2C(=O)CSC2c2ccccc2)cc1 (stereo not given)	?	-4%	29	-5
CCC(c1nnc(SCC(=O)NC2CCCCC2)n1Cc1ccccc1)N(C)C (stereo not given)	-16%	?	.	.
COc1ccc(C(=O)N/N=C/c2cc(Br)ccc2O)cc1OC	?	?	-13	-1
SMILES	Pf growth 96h	Pf growth 48h	Shiga inhibitor	Cycloheximide cs
CCN1CC(CCN2CCOCC2)C(c2ccccc2)(c2ccccc2)C1=O (stereo not given)	3%	?	.	.
COC(=O)c1cccc(NS(=O)(=O)c2cccs2)c1C	.	19%	37	13
Fc1ccccc1N1CCN(c2nc3ccccc3n3nnnc23)CC1	67%	35%	23	14*
CC(=O)Nc1ccc(C2(c3ccc(NC(C)=O)cc3)C(=O)Nc3ccccc32)cc1	?	-2%	13	4
Cc1nc2ccc(NC(=O)c3ccc(Cl)c(NC(=O)c4cccs4)c3)cc2s1	0%	-3%	51	20*
CCOc1ccc(S(=O)(=O)N2CCC(C(=O)N3CCc4ccccc4C3)CC2)cc1	2.9µM*	?	16	-3
COc1ccc(CNC(=O)COC(=O)CCN2C(=O)C3CC=CCC3C2=O)cc1OC (stereo not given)	-8%	-17%	.	.
